The supplement of paper PMC11417369
± gives the standard deviation of the averaged measurements. In all, about 25,000 sequences were measured (“ln(normalized median fluorescence intensity)”: median about 7.9, highest 2% from about 11 on). This excerpt belongs to a sample that is enriched for the highest values.

Test system: PfAP2-I AP2 domain 3 (GST-tagged)
Experiment: gcPBM binding intensity (ln(normalized median fluorescence intensity)); higher = stronger DNA binding
Outline: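 For binding intensity, the highest Masliner-normalised natural-log median intensity across replicate spots of either probe orientation was taken. Protein bound to the array was stained with Alexa488 anti-GST antibody and scanned at 488 nm. The protein, GST-tagged P. falciparum DNA-binding domains from E. coli at about 25 μg on average, had been applied for 1 h to an Agilent 4 × 180k array of primer-extended double-stranded 36-bp intergenic genomic probes and negative controls.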

Row | Sequence | gcPBM binding intensity (ln)
1 | CATGAATATTTTAATGTGCACATTTATCATTATATG | 9.5 ± 0.21
2 | AAAAAAAAAAAAAATATACACACTAATATATTTTTT [CACACA_site815] | 7.98 ± 0.54
3 | TATAGATACACTTTGTGTACATAAAAATTGTATTAA [XGTACX_site7137] | 7.66 ± 0.29
4 | TATAATTATTTTTTTCTAAATATTATAAGGTATTCA [GTGCAC_negctrl_site205] | 7.18 ± 0.33
5 | ACATTGCACCCGTGCACACATAGAAAAATAATTCTT [CACACA_site409] | 11.1
6 | TTATATTATATATATAGTACACATGTAATATTTCAA [XGTACX_site1791] | 7.76 ± 0.35
7 | ATATATATATATATATGTACATATTGTATTAATTAT [XGTACX_site1919] | 9.31 ± 0.11
8 | TTGTATACATAAAATGGTACAGAATATATAATTCTA [XGTACX_site7236] | 7.45 ± 0.61
9 | AAATCGTGTACATTGACACACATAATTTTTTTTATA [CACACA_site2463] | 8.09 ± 0.38
10 | ATATTTTGTTTTATAGTGCACATGGGCATATATTAA [GTGCAC_site9435] | 11 ± 0.32
11 | ATACACACTCAAAAAAGTACTTAACTACATGAATTG [XGTACX_site6366] | 7.79 ± 0.55
12 | AAAAAAAAACACGCATGTACATAAAAATAATCATAC [XGTACX_site1086] | 7.96 ± 0.57
13 | TTTTTTTTTTTGTGTGCATGTGCTAGGAAAGGTAGG [TGCATGCA_site330] | 8.85 ± 0.11
14 | CATATGCATACTATACGTACATATGTATATAATATA [XGTACX_site7738] | 8.03 ± 0.42
15 | ACAAAAAAAATAAGCACACATATATATATATATATA [CACACA_site816] | 9.38 ± 0.36
16 | ATTTATTTATTGGCACGTACAAATTTGTGTTTTCCA [XGTACX_site6978] | 8.54 ± 0.53
17 | AAAAAAAATTATGAAGTGCATTAGTGAATTTGATTG | 10.9 ± 0.3
18 | TTATTAAATTCATAAGTGCATTTATGATTAATTTTT [GTGCAC_site9749] | 9.86
19 | TATATTAACAAAATGGTGCAATAATTTCTATATTGT [GTGCAC_site9430] | 11.2 ± 0.54
20 | TTTTTTTTTATAAATACACACGTACGGGTGCATAAC [CACACA_site8444] | 10.9 ± 0.73
21 | TTACAAGTAAAAGGTACACACATTATATATACAAAT [CACACA_site8290] | 7.97 ± 0.55
22 | TTTATATTAATTGATGTGCACTGAAATATTTGTCCA [GTGCAC_site9655] | 10.3 ± 0.28
23 | TTATTTATTTATATAGTGCAATAAACACATAAATAG | 10.8 ± 0.47

Row | Sequence | gcPBM binding intensity (ln)
24 | TTTATTTGGACATATACACACTTAAATATGTTTATT [CACACA_site6021] | 7.59 ± 0.47
25 | TTTTTTTTCTAAATTATATGAAAATATATGTTATGT [GTGCAC_negctrl_site85] | 7.79 ± 0.23
26 | TGGGAAAAAATATATGCACACCCCCCAAAAAAAAAA [CACACA_site8696] | 11.5 ± 0.52
27 | ATAATATATGTATGTATGCACTTTTATTATTTTTTT | 8.96 ± 0.15
28 | AAATAAATAAATAGAGTGCATATATATATATATTTT | 10.01 ± 0.042
29 | TATATATATATATGTGCACACATAATAAAAAAAAAA [CACACA_site3830] | 10.55 ± 0.035
30 | TTTTATTGTTGTTATACACACCATATAAAATATTTC [CACACA_site4983] | 7.92 ± 0.6
31 | TGTCGGCTTAGATTAGTGCACTGAAAAATGAAGTAT [GTGCAC_site9919] | 11.8 ± 0.28
32 | AATACATATTCAAAGGTGCAAAATAAAAATATACAT [GTGCAC_site9743] | 11.2 ± 0.44
33 | TTTCATTTAGCTTTTACACACTATATATCATTGATT [CACACA_site6158] | 7.89 ± 0.68
34 | TTTATTTTAACTTGTTCACACATTTGAATAAATAAA [CACACA_site5064] | 7.71 ± 0.33
35 | GCACATATGAATATAATACACACTTGTATTATTAAT [CACACA_site1841] | 8.1 ± 0.52
36 | AATATAATTATATGTGGTACAGAAATAATATAAAAT [XGTACX_site2366] | 8.22 ± 0.52
37 | AAAATAATAATAGGCACACATATATATATATATATA [CACACA_site2058] | 9.36 ± 0.32
38 | TACCTTTTTTATGTTGCACACTGGGATGTTTTCTAA [CACACA_site1653] | 9.51 ± 0.15
39 | AATATAAAAATGCACACACACAAAAAAAAAAAAAAA [CACACA_site6546] | 9.03 ± 0.16
40 | ATTAATTAAAATAGTTGTACAATCAAAAAAACAAAA [XGTACX_site7660] | 8.15 ± 0.64
41 | ATCATATTTTTATGTGTGCACTTTTTTTTTTTTTTT [GTGCAC_site9555] | 10.25 ± 0.014
42 | TATAAAAATAAGCACACACACAAATATATATTTATT [CACACA_site922] | 8.12 ± 0.25
43 | ATTTATATTACCCTTGCATGTAGGTGCAATTTTTTT [TGCATGCA_site757] | 10.64 ± 0.085
44 | GAGATTTATTTATGTGCACACTAGAACAATTGGATC [CACACA_site2090] | 9.99 ± 0.42
45 | TTTTAGTTAATTCATGCATGTAAAGTTTTATTTATA [TGCATGCA_site252] | 7.72 ± 0.54
46 | ATTATGCACCAACACACACACACACCCCTAAAAAAT [CACACA_site2568] | 11.4 ± 0.79

Row | Sequence | gcPBM binding intensity (ln)
47 | AGTACATTTTTTTTAATAGGAAAAAAAATATTTATT [TGCATGCA_negctrl_site575] | 7.66 ± 0.57
48 | AGGCACGTGTTATATACACACATAATCAAATAAACT [CACACA_site7852] | 8.11 ± 0.61
49 | TATGATTAATTACCACAATTGACAAAAAAAAAAAAA [CACACA_negctrl_site336] | 8.13 ± 0.87
50 | ATTAAAATTTAAAATACACACACATATATATAATAT [CACACA_site8612] | 7.91 ± 0.42
51 | ATTCACAAATATATGGTGCATAATATATATATATAT [GTGCAC_site9674] | 11.31 ± 0.078
52 | AAAAATATATAACAAAGTACATATATATTTAGTAAT [XGTACX_site8791] | 7.43 ± 0.4
53 | CAAATATACATATGTAGTACATGTTGTAGATAATTT [XGTACX_site2790] | 8.01 ± 0.5
54 | TAATATATATATATGGTGCATTTAATTTATATATAA | 11.2 ± 0.74
55 | ATATATTATATTTAAGTGCATTAATTAAAATGCTTA [GTGCAC_site9403] | 11.1 ± 0.73
56 | TTATATAAAGAATGTACACACAGAAATGCACCCACA [CACACA_site2282] | 11 ± 0.57
57 | ATAAATCAAATGCACACACACAAAAAAAAAAAAAAA [CACACA_site6221] | 9.31 ± 0.16
58 | CATATTATTATTTTGGTGCATACTTATATATATTTT | 9.53 ± 0.085
59 | AAAAAAAAAAAAAAAGTGCATTAATAAATTTTAATA | 11.5 ± 0.61
60 | ATAGATATACATATCACACATATATATATATATATA [CACACA_site4985] | 9.19 ± 0.65
61 | TGTTATATAATTTAGCGTACAGGTTATAGGACGGAT [XGTACX_site8823] | 8.5 ± 0.35
62 | ATTATAAAAGAATTTTTTTTTATTTCATTAAAATAT [CACACA_negctrl_site1137] | 7.09 ± 0.47
63 | AAACAAAAAATATATACACACTAAACATAAAAAAAA [CACACA_site4185] | 7.81 ± 0.65
64 | ACATACTCAAATAGCACACACATAAATAAAAATGTA [CACACA_site3864] | 8.42 ± 0.099
65 | ATTATGAATTTAAGACGTACAAAAAATTTTTATTCA [XGTACX_site5682] | 7.8 ± 0.31
66 | TATGAAGTACACAATACACACTAATTATATATAAAT [CACACA_site5444] | 7.88 ± 0.28
67 | AGTTTGTTTTTTTTTTTTTTTTCCTGTCACAAACAA [CACACA_negctrl_site1093] | 8.22 ± 0.62
68 | TTCTTTGTAGTATATTAACACACAACTGTTTATAAT [CACACA_site9305] | 8.02 ± 0.59
69 | TATTTCTGATTATTTTGTACACATTATATATAATGC [XGTACX_site6990] | 8.04 ± 0.29

Row | Sequence | gcPBM binding intensity (ln)
70 | ACATAATTATTATGCACACATATTTTTATGTATTTA [CACACA_site698] | 10.3 ± 0.48
71 | TTTTCATTCTTTTCCTTTGATTTACAATAGTATATT [GTGCAC_negctrl_site687] | 7.72 ± 0.79
72 | TGTATGTTATATACAACACACAAAAAAAAACAAGTT [CACACA_site301] | 7.62 ± 0.7
73 | ATGTGAAAATAAGACACACTCAAAAGGTTTATATTA [CACACA_site4595] | 7.67 ± 0.43
74 | GCTCATATGACAACAACACACAAAAAAATAAAATGA [CACACA_site714] | 7.8 ± 0.69
75 | TTTTTTCTTAAAATTTGTACATAGTGCAATTTTTTT [XGTACX_site5509] | 9.5 ± 0.69
76 | TATATACTCATGCGCACACACAAGTGGGAAATTTGG [CACACA_site5056] | 8.35 ± 0.6
77 | ATATATTACAAATGGAGTACTAAAAATATTCTATAT [XGTACX_site6669] | 8.02 ± 0.38
78 | TATAATAATATTATAGTGCATATTATTTATATATAA [GTGCAC_site9820] | 9.72 ± 0.16
79 | TTAAAATGAAGAAGTGCACACATATATATATTTATA [CACACA_site8063] | 9.67 ± 0.18
80 | ATGAAATATGCACAGTGTACTTTTATGAGGAACATA [XGTACX_site426] | 9.045 ± 0.064
81 | CGTTATATCAAAGGAGTGCATTATGAATACGTTTTA [GTGCAC_site9837] | 11.4 ± 0.65
82 | TCCTTATAAATATATATATAATATATATATATATAT [CACACA_negctrl_site293] | 8.86 ± 0.2
83 | CTCATTTTGTTAATGGTGCAAAAAAAAAAAAAAAAA | 11.1 ± 0.73
84 | AAGGAAAAAACAAATACACACAAAAACGCATTATAA [CACACA_site3466] | 7.87 ± 0.71
85 | AAGGAATATGTATATACACACAGGTACATATATATA [CACACA_site441] | 8.16 ± 0.71
86 | TGAACATATTAAAATTGTACATATGCACAATATGTA [XGTACX_site6801] | 8.53 ± 0.29
87 | AAAGCACCCAGGCACACACACAAAGGAAAAGAAAAA [CACACA_site232] | 7.95 ± 0.49
88 | ATATATATATATGCATGTACATATATTTGTTATATC [XGTACX_site3197] | 9.22 ± 0.27
89 | TTTTTTTTTTTTTTCTGTACTTAAAAAGGGGGAGAA [XGTACX_site3799] | 8.79 ± 0.7
90 | TTTATATTCTTAAGTGTGCACTATATATATATATAT [GTGCAC_site9719] | 11.2 ± 0.23
91 | CACGAACACAAACACAAACACACATCATATATATAT [CACACA_site1322] | 9.25 ± 0.16
